Screening data from PubChem.
EBNA-1 inh – blocks EBNA-1 binding to DNA; EBNA-1 DNA binding, fluorescence polarization; inhibition, % at 14.8 µM; actives 0.34% (n = 300,000); in the data active means inhibition above about 28%
ZTA DNA inh – blocks Epstein-Barr virus ZTA, an EBNA-1 counter-screen | P03206 | ZTA-DNA binding, fluorescence polarization | actives 0.15% (n = 320,000) | inhibition, % at 11 µM; in the data active means inhibition above about 33%
Target sequence (P03206 whole entry, looked up): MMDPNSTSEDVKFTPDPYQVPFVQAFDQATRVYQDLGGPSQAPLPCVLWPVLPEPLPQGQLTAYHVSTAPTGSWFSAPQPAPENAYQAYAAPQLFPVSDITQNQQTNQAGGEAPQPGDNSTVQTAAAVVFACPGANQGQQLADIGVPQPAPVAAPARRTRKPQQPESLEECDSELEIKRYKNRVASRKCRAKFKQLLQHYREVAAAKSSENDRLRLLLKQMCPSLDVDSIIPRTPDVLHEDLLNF
bovine MsrA act – activates bovine MsrA enzyme | purified bovine MsrA, absorbance read-out | activation, % at 10.6 µM | actives 0.3% (n = 360,000); in the data active means activation above about 7.5%;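 further: 0% = vehicle and 100% = reference activator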
MsrA inh – inhibitors of bovine MsrA; purified bovine MsrA, absorbance read-out; inhibition, % at 15.5 µM; actives 0.75% (n = 360,000); AID 651718; in the data active means inhibition above about 4.5%;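 further: 0% = vehicle wells with enzyme and 100% = reference inhibitor wells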
PP1 inh – counter-screen for PP5 inhibitors: inhibitors of human PP1-alpha; inhibition, % at 6.7 µM; P62136; actives 0.9% (n = 320,000); purified PP1alpha, OMFP fluorescence; AID 2235;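 active means inhibition above the mean inhibition of all tested compounds plus 3 SD, computed separately for each screening campaign, cut at about 15% in these data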
Target sequence (P62136 whole entry, looked up): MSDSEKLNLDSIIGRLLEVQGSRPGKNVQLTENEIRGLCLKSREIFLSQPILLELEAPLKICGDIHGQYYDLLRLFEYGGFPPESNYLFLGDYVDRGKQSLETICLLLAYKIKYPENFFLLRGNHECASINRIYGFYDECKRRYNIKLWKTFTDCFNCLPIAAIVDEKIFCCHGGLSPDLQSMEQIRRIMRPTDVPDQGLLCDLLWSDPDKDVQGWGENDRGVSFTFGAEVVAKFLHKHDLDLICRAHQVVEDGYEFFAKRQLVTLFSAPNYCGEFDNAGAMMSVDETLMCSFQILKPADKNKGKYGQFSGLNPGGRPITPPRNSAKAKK
PP5 inh – blocks human protein phosphatase 5 activity; inhibition, % at 6.7 µM; P53041; purified PP5c, OMFP substrate fluorescence; actives 0.18% (n = 320,000);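 active means inhibition above the campaign's mean inhibition across all tested compounds plus 3 SD, cut at about 9.5% in these data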;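 further: 0% = DMSO only and 100% = 100 µM cantharidin control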
The depositor's hits bear a star. Sampled rows, rich in hits. Any-hit rate of the full collection: about 2.3%.

How did Cc1cc(C)cc(NC(=S)NCC2CCN(C(C)c3ccccc3)C2)c1 (stereo unspecified) do in these assays?
EBNA-1 inh: -9; ZTA DNA inh: 9; bovine MsrA act: -12; MsrA inh: -1; PP1 inh: -2; PP5 inh: 5

How did O=C(O)CNC(=O)c1ccc(N2CCOCC2)cc1[N+](=O)[O-] do in these assays?
EBNA-1 inh: -10; ZTA DNA inh: -4; bovine MsrA act: -2; MsrA inh: 0; PP1 inh: 1; PP5 inh: -2

How did COc1ccc(-c2[nH]c(-c3ccc(Cl)cc3)nc2SCC(=O)Nc2nccs2)cc1 do in these assays?
EBNA-1 inh: 5; ZTA DNA inh: 11; bovine MsrA act: -2; MsrA inh: -1; PP1 inh: 16*; PP5 inh: 5

Results for Cc1cc(-c2ccccc2)nc2cc(C(=O)NCc3ccco3)nn12 ?
EBNA-1 inh: 11; ZTA DNA inh: -11; bovine MsrA act: -7; MsrA inh: 1; PP1 inh: 1; PP5 inh: 0

How did O=C1COc2ccc(-c3csc(=Nc4ccc(OC(F)F)cc4)n3CC3CCCO3)cc2N1 (stereo unspecified) do in these assays?
EBNA-1 inh: 6; ZTA DNA inh: -7; bovine MsrA act: -1; MsrA inh: 2; PP1 inh: 2; PP5 inh: 3

Results for C=CCN(c1ccccc1)S(=O)(=O)c1cccc(C(=O)Nc2nc3ccccc3[nH]2)c1 ?
EBNA-1 inh: -7; ZTA DNA inh: 3; bovine MsrA act: -8; MsrA inh: 1; PP1 inh: 17*; PP5 inh: -3

Results for Cc1ccc2c(C)nc(N/C(N)=N/S(=O)(=O)c3ccccc3)nc2c1 ?
EBNA-1 inh: 22; ZTA DNA inh: 0; bovine MsrA act: -3; MsrA inh: 0; PP1 inh: -1; PP5 inh: -1

Results for Cc1cc(-c2ccc(N=Nc3c(S(=O)(=O)O)cc4cc(S(=O)(=O)O)cc(N)c4c3O)c(C)c2)ccc1N=Nc1c(S(=O)(=O)O)cc2cc(S(=O)(=O)O)cc(N)c2c1O ?
EBNA-1 inh: 69*; ZTA DNA inh: 181*; PP1 inh: 76*; PP5 inh: 18*

Results for CCNc1nc2nonc2nc1NCC ?
EBNA-1 inh: -8; ZTA DNA inh: -14; bovine MsrA act: -6; MsrA inh: 2; PP1 inh: -5; PP5 inh: 1

How did Cc1ccc(SCc2nc3ccccc3n2CC(=O)Nc2c(C)cccc2C)cc1 do in these assays?
EBNA-1 inh: 0; ZTA DNA inh: -15; bovine MsrA act: -2; MsrA inh: 1; PP1 inh: 16*; PP5 inh: 1

Results for CCOc1ccccc1C(=O)OCC(=O)Nc1nnc(-c2ccccc2)o1 ?
EBNA-1 inh: 4; ZTA DNA inh: 13; bovine MsrA act: 0; MsrA inh: 1; PP1 inh: 5; PP5 inh: 1

What do the screens show for `CCn1c(/C=C/N(C(C)=O)c2ccccc2)[n+](CCCS(=O)(=O)[O-])c2cc(Cl)c(Cl)cc21`?
EBNA-1 inh: 10; ZTA DNA inh: 12; bovine MsrA act: -6; MsrA inh: 4.6*; PP1 inh: -1; PP5 inh: -1

What do the screens show for `O=[N+]([O-])c1ccc(NCCNS(=O)(=O)c2ccccc2)c(C(F)(F)F)c1`?
EBNA-1 inh: -12; ZTA DNA inh: 3; bovine MsrA act: -3; MsrA inh: 5.1*; PP1 inh: 2; PP5 inh: 6

How did Cc1ccc(NC(=O)C2CCN(S(=O)(=O)c3c(C)noc3/C=C/c3ccco3)CC2)nc1 do in these assays?
EBNA-1 inh: 12; ZTA DNA inh: 24; bovine MsrA act: -5; MsrA inh: 2; PP1 inh: 0; PP5 inh: 1

Results for Nc1nc(SCn2nnc3ccccc3c2=O)n[nH]1 ?
EBNA-1 inh: 1; ZTA DNA inh: 13; bovine MsrA act: -6; MsrA inh: 1; PP1 inh: -1; PP5 inh: 2

Results for CCOc1ccc(/C=C/c2nc(C#N)c(NCCCOC)o2)cc1 ?
EBNA-1 inh: 8; ZTA DNA inh: 6; bovine MsrA act: -1; MsrA inh: 4; PP1 inh: -2; PP5 inh: 3

What do the screens show for `O=C(/C=C/c1ccccc1)Nc1ccc2c(c1)OCCO2`?
EBNA-1 inh: -1; ZTA DNA inh: 4; bovine MsrA act: -1; MsrA inh: -1; PP1 inh: 1; PP5 inh: 2

Results for COc1cccc(-c2nn3c(-c4ccccn4)nnc3s2)c1 ?
EBNA-1 inh: 7; ZTA DNA inh: -20; bovine MsrA act: 0; MsrA inh: 1; PP1 inh: 17*; PP5 inh: -1

How did CCOP(=O)(OCC)C(NC(=O)Nc1ccc(Cl)c(Cl)c1)C(N)=O (stereo unspecified) do in these assays?
EBNA-1 inh: 8; ZTA DNA inh: -13; bovine MsrA act: -3; MsrA inh: -2; PP1 inh: 17*; PP5 inh: 0

Results for COC(=O)C1=C(C)N(Cc2ccccc2C(F)(F)F)C(=NCc2ccc(C(F)(F)F)cc2)NC1c1ccccc1 (stereo unspecified) ?
MsrA inh: 1

What do the screens show for `O=C(NCc1ccc(Cl)cc1)c1cc(-c2ccco2)on1`?
EBNA-1 inh: 0; ZTA DNA inh: 0; bovine MsrA act: -3; MsrA inh: 2; PP1 inh: -3; PP5 inh: 0

What do the screens show for `COc1cccc(NC(=O)Nc2nc(SC(C)(C)C)ns2)c1`?
EBNA-1 inh: 11; ZTA DNA inh: 8; bovine MsrA act: -4; MsrA inh: -1; PP1 inh: 17*; PP5 inh: 5

Results for O=C1/C(=C/c2cccnc2)N=C2CCCCCN12 ?
EBNA-1 inh: -1; ZTA DNA inh: -28; bovine MsrA act: -4; MsrA inh: 4.6*; PP1 inh: -2; PP5 inh: 2

Results for CN1/C(=C\C(=O)c2ccco2)C(C)(C)c2ccccc21 ?
EBNA-1 inh: 39*; ZTA DNA inh: 147*; bovine MsrA act: 0; MsrA inh: 2; PP1 inh: -3; PP5 inh: 0

What do the screens show for `CN1C(=O)/C(=C/c2ccccc2OCc2ccc(C(=O)O)cc2)NC1=S`?
EBNA-1 inh: -1; ZTA DNA inh: -5; bovine MsrA act: -10; MsrA inh: 2; PP1 inh: 1; PP5 inh: 0

What do the screens show for `Cc1nn(CCCC(=O)Nc2sc3c(c2C#N)CCC3)c(C)c1[N+](=O)[O-]`?
EBNA-1 inh: -7; ZTA DNA inh: -8; bovine MsrA act: -1; MsrA inh: 25*; PP1 inh: -2; PP5 inh: 1

How did CN(C)CC#Cc1cccc(-c2nc(C(=O)O)cc3c2[C@@H](CCO)N(S(=O)C(C)(C)C)C3)c1 (stereo partly specified) do in these assays?
bovine MsrA act: -2; MsrA inh: 0

Results for O=C(N/N=C/c1c[nH]c2ccccc12)c1ccn(Cc2ccc(Cl)cc2Cl)n1 ?
EBNA-1 inh: -5; ZTA DNA inh: -17; bovine MsrA act: -1; MsrA inh: 2; PP1 inh: 4; PP5 inh: 6

How did CCC(/C=C1\Sc2ccc(OC)cc2N1CCO)=C\c1sc2ccc(OC)cc2[n+]1CCO do in these assays?
EBNA-1 inh: 45*; ZTA DNA inh: 84*; bovine MsrA act: -4; MsrA inh: 0; PP1 inh: 2; PP5 inh: 2

Results for Cc1cc2nc3ccc(=[N+](C)C)cc-3sc2cc1N ?
bovine MsrA act: 19*

What do the screens show for `CCN(CC)P(=O)(Nc1ccccc1Br)c1ccc(N(C)C)cc1NC(=O)c1ccco1` (stereo unspecified)?
EBNA-1 inh: 1; ZTA DNA inh: -6; bovine MsrA act: -4; MsrA inh: 0; PP1 inh: 1; PP5 inh: 2
